Screening results as filed in PubChem.
The list is not random: actives were taken first. Their share in the collection is about 2.1%.
Glioma ERSR ind: qHTS for Inducers of the Endoplasmic Reticulum Stress Response (ERSR) in Human Glioma: qHTS; U87-MG GRP78 promoter luciferase reporter, 16 h; Potency, µM, hits mostly activators; actives 0.02% (n = 420,000); AID 602332, 2012; further: series mostly up to about 76 µM; nearly all actives have a fitted effect of over 35% in size
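Stably transfected U87-MG glioma cells carrying a GRP78-based luciferase sensor; 16 h compound incubation. Luminescence end-point read 10 min after Bright-Glo addition at room temperature.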
Abeta rescue: qHTS for compounds that reverse cellular toxicity of Amyloid beta (A-beta) peptide in yeast: Primary Screen; yeast expressing A-beta42, growth rescue, OD600, 48 h; response scale: 0% DMSO, 100% iron-clioquinol control; Potency, µM (doses to about 46.1 µM), usual class: activators; actives 0.063% (n = 410,000); AID 1347071, 2019; further: nearly all actives have a fitted effect of over 55% in size
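Yeast growth medium received pinned compounds, then yeast cells expressing toxic A-beta were added; plates incubated at 30 C for 48 hr. Growth read as absorbance at 600 nm, normalized to DMSO and equimolar FeCl3 plus clioquinol controls.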
aSyn yeast inh: qHTS of alpha-syn Inhibitors; Yeast expressing alpha-synuclein, growth rescue, BacTiter-Glo, 24 h; Potency, µM (top dose mostly 46.1 µM), usual class: activators; actives 0.14% (n = 370,000); further: nearly all actives have a fitted effect of over 65% in size
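Screening used galactose-induced yeast with toxic alpha-synuclein levels, exposed to compound for 24 hr at 30 deg C. Cell growth, read with BacTiter-Glo luminescence, gave the measured signal.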
Mito fusion yeast: qHTS Assay for Small Molecule Inhibitors of Mitochondrial Division or Activators of Mitochondrial Fusion. S. cerevisiae fusion-defective mutant growth rescue, CellTiterGlo 48 h. Potency, µM (titrated, usually from 46.1 µM), usual class: activators. actives 0.23% (n = 320,000). AID 485298, 2010; further: nearly all actives have a fitted effect of over 45% in size
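Yeast fusion mutant, YPEG (non-fermentable carbon), compound, 48 h at 37C non-permissive; CellTiterGlo added, 10 min RT, luminescence read. Rescued growth = division inhibition.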
AT treatment: qHTS Assay for Identifying a Potential Treatment of Ataxia-Telangiectasia; F2112 A-T fibroblasts, KAP-1 phosphorylation AlphaLISA; neocarzinostatin DNA damage 30 min before lysis; Potency, µM (doses to about 57.5 µM), usual class: activators; actives 0.19% (n = 320,000); AID 485349, 2010; further: nearly all actives have a fitted effect of over 45% in size
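ATM-like activity read as KAP-1 phosphorylation via AlphaLISA donor/acceptor antibody pairs after lysis and 6 hr at 25C. Cells were ATM-null patient fibroblasts (F2112, hTERT), dosed 60 min, then exposed to the DSB inducer NCS for 30 min.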
TDP43 rescue: qHTS of TDP-43 Inhibitors | Potency, µM (highest dose often 46.1 µM), usual class: activators | actives 1.8% (n = 410,000) | AID 652104, 2013 | TDP-43 expressing yeast growth rescue, BacTiter-Glo, 24 h; further: nearly all actives have a fitted effect of over 50% in size
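Galactose-induced TDP-43 yeast, OD600=0.02, compound pinned; 24 hr, 30 deg C; BacTiter-Glo luminescence for growth. Inhibitors of TDP-43 toxicity read as activators.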
A number is an active result; . = inactive; ? = inconclusive; / = not tested or not shown; [ ] = remark or other dose. The call rests on the fitted dose curve; in most records, active means well fitted curve in the direction sought with a large enough effect; inconclusive means small, poorly fitted or top-dose-only effect, or another doubt; inactive means no such curve, though single readings can be large; an effect the other way counts as inactive or inconclusive.

SMILES	Glioma ERSR ind	Abeta rescue	aSyn yeast inh	Mito fusion yeast	AT treatment	TDP43 rescue
CC(C)Cc1cc(C(=O)NCC2Cc3cc(F)cc(-c4ccccn4)c3O2)no1 (stereo unspecified)	.	/	/	/	/	/
OC(c1ccc(F)cc1)c1nc(-c2cc3ccccc3o2)cs1 (stereo unspecified)	.	?	?	/	/	25.1µM
N#Cc1ccccc1CSc1nnc(-c2ccncc2)o1	.	.	.	.	.	.
Cn1cc(C(=O)N2CCN(c3cccc(C(F)(F)F)c3)CC2)c2c3ccccc3n(C)c2c1=O	.	.	/	/	/	28µM
CC(=O)c1ccc(NC(=O)NC2CC(=O)N(c3ccc4c(c3)OCCO4)C2)cc1 (stereo unspecified)	.	.	.	.	.	.
Cc1ccc(CN2CCOc3ccc(CN4CCN(CCO)CC4)cc3C2)s1	.	/	/	/	/	/
O=C1CC(SCc2nc3ccccc3[nH]2)C(=O)N1c1ccc(F)c(Cl)c1 (stereo unspecified)	.	.	/	.	/	12.6µM
COc1ccccc1N1CCN(c2nc(CNC(=O)c3ccc(C)c(C)c3)nc3ccccc23)CC1	.	/	/	/	/	/
CO[C@H]1[C@H](NC(=O)C(C)C)c2ccccc2C12CCN(Cc1c(C)nn(C)c1Cl)CC2	.	/	/	/	/	/
O=[N+]([O-])c1ccc2oc(C(O)c3cccc(Cl)c3)cc2c1 (stereo unspecified)	.	.	?	25.1µM	.	?
COc1ccc(CN2CCCC(Cn3cc(C(=O)N4CCCC4)nn3)C2)c(O)c1 (stereo unspecified)	.	/	/	/	/	/
Cc1cc(Oc2ccccc2)nc(-c2ccccc2)n1	.	.	.	.	17.8µM	.
O=C(COc1ccc(Cl)cc1)NNC(=O)c1ccccn1	.	?	?	.	.	14µM
CCOC(=O)c1c(C)[nH]c(C(=O)/C(C#N)=C/c2ccc(OCC)cc2)c1C	.	.	.	.	.	16µM
CCOc1cc(C2NN=C(c3ccccc3)S2)ccc1OCc1ccc(F)cc1 (stereo unspecified)	.	.	.	.	.	14µM
CC1CN(CCNC(=O)C2CCCc3c2[nH]c2ccccc32)Cc2ccccc2O1 (stereo unspecified)	.	/	/	/	/	/
COCC(=O)Nc1cc(C(=O)N2CCOc3ccccc3C2)cc2nc(-c3cccnc3)n(C)c12	.	/	/	/	/	/
COCCN(CC(=O)NC1CCCCC1)C(=O)/C=C/C(=O)c1ccc(OC)cc1O	.	.	.	.	.	14µM
OC[C@H]1O[C@H](OC[C@H]2OC(O)[C@H](O)[C@@H](O)[C@@H]2O)[C@H](O)[C@@H](O)[C@@H]1O (stereo partly specified)	.	.	.	.	?	.
CCN(CC)CCOC(=O)c1ccc([N+](=O)[O-])cc1	.	.	.	.	35µM	.
CCn1c(SCC(=O)Nc2nc(-c3ccccc3)cs2)nnc1-c1ccccc1O	.	.	.	?	.	20µM
Cc1c(C(=O)NCC2COCCO2)cnn1-c1nccc(-c2cccs2)n1 (stereo unspecified)	.	/	/	/	/	/
Brc1c(-c2ccccc2)nc2n1Cc1ccccc1-2	.	.	?	.	.	13µM
CN1CCc2nc3sc(C(=O)Nc4cccc(C#N)c4)c(N)c3cc2C1	/	.	/	/	/	18µM
CSCC(=O)Nc1nc(-c2ccc3c(c2)OCCO3)cs1	.	.	.	.	.	?
SMILES	Glioma ERSR ind	Abeta rescue	aSyn yeast inh	Mito fusion yeast	AT treatment	TDP43 rescue
COC(=O)c1cc(C(=O)c2ccc(Cl)cc2Cl)cn1C	.	.	.	.	.	11.2µM
CNc1ccccc1C(C)(C)c1cc(-c2cccc([N+](=O)[O-])c2)no1	.	11.2µM	.	.	.	.
Cc1cc(C)n2nc(SCC(=O)N3CCc4ccccc43)nc2n1	.	.	.	35µM	.	.
O=C(NCCc1csc(-c2ccc(F)cc2)n1)c1cccc(F)c1	.	.	/	/	/	15.8µM
Cc1cc(Nc2cccc(Cl)c2C)n2nc(Cc3ccccc3)nc2n1	.	.	/	/	/	22.4µM
COCCCNC(=S)N1CCN(c2nc(-c3ccc(Cl)cc3)cs2)CC1	.	?	.	/	/	13µM
CCCCCCC(=O)N1C/C=C\C(c2ccc(OC)cc2)N(Cc2ccc(F)cc2)C(=O)C1 (stereo unspecified)	.	.	.	.	.	28µM
COc1ccc(N2C(=O)CC(SCC(=O)O)C2=O)cc1 (stereo unspecified)	.	.	.	.	.	.
CC(=O)Nc1ccc(NS(=O)(=O)c2c(Cl)cccc2Cl)cc1	.	.	.	.	39.8µM	.
Cc1cc(Nc2ccccc2)nn1C(=O)c1ccccc1	.	.	.	.	.	.
O/N=C/c1cc(Br)cc(Br)c1OCc1ccccc1	.	.	.	.	.	.
N#CCN1C(=O)C(=O)N(Cc2cccc(Cl)c2)C1=O	.	.	.	.	0.708µM	.
Cc1c(C(=O)NCCN2CCOCC2)cnn1-c1nccc(-c2cc3ccccc3o2)n1	.	/	/	/	/	/
CN(C(=O)CO)c1c(I)c(C(=O)NCC(O)CO)c(I)c(C(=O)NCC(O)CO)c1I (stereo unspecified)	.	/	/	/	/	/
Cc1cnc(SCc2ccccn2)nc1C1CCCN(C(=O)c2cc3ccccc3oc2=O)C1 (stereo unspecified)	.	/	/	/	/	/
N#Cc1nc(-c2cccs2)oc1NCCc1ccccc1	.	.	.	.	/	.
COc1ccc(Cc2c(-c3ccc(F)cc3)nc3c4ccccc4ccn23)c(C)c1	.	.	.	/	/	?
